Experimental data: PubChem BioAssay (Tox21)
Values joined by “and” are separate entries in the source; they are usually repeats but may differ in a detail not shown here. Equal values may be shown once. Inconclusive results are not listed. The source holds several records for some structures; these can differ, active in one and inactive in another. Active and inactive are the calls of the source. Unless noted, the call rests on the fitted dose curve; in most records, active means well fitted curve in the direction sought with a large enough effect in the repeat runs; inconclusive means weak or mixed curves; inactive means no such curve, though single readings can be large; an effect the other way counts as inactive or inconclusive.

Tests used:
[1] = qHTS assay for small molecule agonists of the p53 signaling pathway (AID 651631; calls by dose curve; further: nearly all actives have a fitted effect of over 15% in size; further: potency means the concentration at half of the fitted maximal effect)
Method in brief: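 Beta-lactamase reporter activity under p53 response elements was quantified in HCT-116 cells by FRET fluorescence, following 16 h incubation with test compounds at 37 °C and 2 h substrate development at room temperature.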

[2] = qHTS assay for small molecules that induce genotoxicity in human embryonic kidney cells expressing luciferase-tagged ATAD5 (AID 651632); further: nearly all actives have a fitted effect of over 15% in size
Method in brief: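 Quantitative HTS in HEK293T expressing luciferase-tagged ATAD5, whose levels rise upon DNA damage. Exposure ran 16 hr at 37C and 5% CO2, with luminescence read 30 min after Amplite addition at room temperature.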

[3] = qHTS assay for small molecule agonists of the p53 signaling pathway - cell viability (AID 651633; calls by dose curve;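 further: p53RE-bla HCT reporter cells with a stable beta-lactamase p53 reporter; series mostly up to about 83 µM; nearly all actives have a fitted effect of over 30% in size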)
Method in brief: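 p53RE-bla cells, seeded at 4,000 per well and rested 5 h at 37 C/5% CO2, received compounds in DMSO for 16 h at 37 C. CellTiter-Glo was then added, and luminescence was read after 30 min at room temperature to gauge cytotoxicity.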

[4] = qHTS assay for small molecules that induce genotoxicity in human embryonic kidney cells expressing luciferase-tagged ATAD5 - cell viability (AID 651634; calls by dose curve; further: nearly all actives have a fitted effect of over 25% in size; further: potency means the concentration at half of the fitted maximal effect)
Method in brief: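 After 15.5 hr incubation with compound at 37C, 5% CO2, HEK293T ATAD5-luciferase cells received CellTiter-Fluor reagent; fluorescence intensity was quantified following 30 min at 37C.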

[5] = qHTS assay for small molecule disruptors of the mitochondrial membrane potential - cell viability (AID 720634; calls by dose curve;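 further: human HepG2 liver cancer cells; series mostly up to about 83 µM; nearly all actives have a fitted effect of over 20% in size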)
Method in brief: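 ATP-based luminescent viability readout (CellTiter-Glo, 30 min, room temperature) in HepG2 cells multiplexed with the m-MPI membrane potential dye; compound exposure lasted 1 hr at 37 C.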

[6] = qHTS assay for small molecule disruptors of the mitochondrial membrane potential (AID 720635); further: potency means the concentration at half of the fitted maximal effect
Method in brief: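 HepG2 cells (2,000/well) attached overnight at 37C, then took compound for 1 hr at 37C, 5% CO2. Mito-MPS dye was added for 30 min; fluorescence was read at 490/535 nm (monomers) and 540/590 nm (aggregates).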

[7] = qHTS assay to test for compound auto fluorescence at 590 nm (red) in HepG2 cells (AID 720674)
Method in brief: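 Compound auto-fluorescence is scored relative to Rose Bengal sodium, measured at 540/590 nm in live HepG2 cultures after 1 hr compound contact (37 C, 5% CO2).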

[8] = qHTS assay to test for compound auto fluorescence at 535 nm (green) in HepG2 cells (AID 720675)
[9] = qHTS assay to test for compound auto fluorescence at 460 nm (blue) in HEK293 cells (AID 720678)
Method in brief: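 HEK293 cells (2,000/well, medium with 10% dialyzed FBS) attached 4-5 hr, then exposed to compound overnight at 37C, 5% CO2. Blue fluorescence read at 405/460 nm, with triamterene as reference fluorophore.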

[10] = qHTS assay to test for compound auto fluorescence at 590 nm (red) in HEK293 cells (AID 720679)
Method in brief: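 HEK293 cells (2,000/well, 10% dialyzed FBS) attached 4-5 hr, then dosed with compound or DMSO and incubated overnight at 37C, 5% CO2. Red fluorescence read at 540/590 nm, Rose Bengal sodium as reference fluorophore.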
On the % scale 0 is the no-effect control and ±100 the full control effect.

Nc1nc(Cl)nc2c1ncn2[C@H]1C[C@H](O)[C@@H](CO)O1
active: Potency [1] 841 nM and 341 nM
inactive: Potency [2] | Potency [3] | Potency [4] | Potency [5] | Potency [6] | outcome [7] | outcome [8] | Potency [9] | outcome [10]

CC(C)=CCC/C(C)=C/C=N/O
inactive: Potency [1] | Potency [2] | Potency [3] | Potency [4] | Potency [5] | Potency [6] | outcome [7] | outcome [8] | Potency [9] | outcome [10]

C[C@H]1C[C@H]2[C@@H]3CCC4=CC(=O)C=C[C@]4(C)[C@@]3(F)[C@@H](O)C[C@]2(C)[C@@]1(O)C(=O)COP(=O)(O)O
inactive: Potency [1] | Potency [2] | Potency [3] | Potency [4] | Potency [5] | Potency [6] | outcome [7] | outcome [8] | Potency [9] | outcome [10]

O=C(O)c1ccccc1-n1cc(C(=O)O)c(=O)c2cc(Nc3c(F)cc(F)cc3Cl)c(Cl)cc21
inactive: Potency [1] | Potency [2] | Potency [3] | Potency [4] | Potency [5] | Potency [6] | outcome [7] | outcome [8] | Potency [9] | outcome [10]

CC1(C)C(=O)NC(=O)N1CO
inactive: Potency [1] | Potency [2] | Potency [3] | Potency [4] | Potency [5] | Potency [6] | outcome [7] | outcome [8] | Potency [9] | outcome [10]

COC(=O)C(C)(C)C
inactive: Potency [1] | Potency [2] | Potency [3] | Potency [4] | Potency [5] | Potency [6] | outcome [7] | outcome [8] | Potency [9] | outcome [10]

CC(=O)c1cccnc1
inactive: Potency [1] | Potency [2] | Potency [3] | Potency [4] | Potency [5] | Potency [6] | outcome [7] | outcome [8] | Potency [9] | outcome [10]

Cc1cccc(C)c1NC(=O)CN1CCCC1
inactive: Potency [1] | Potency [2] | Potency [3] | Potency [4] | Potency [5] | Potency [6] | outcome [7] | outcome [8] | Potency [9] | outcome [10]

CCCC1CCCC(=O)O1 (stereo unspecified)
inactive: Potency [1] | Potency [2] | Potency [3] | Potency [4] | Potency [5] | Potency [6] | outcome [7] | outcome [8] | Potency [9] | outcome [10]

O=C1OC(=O)C2CC=CCC12 (stereo unspecified)
inactive: Potency [1] | Potency [2] | Potency [3] | Potency [4] | Potency [5] | Potency [6] | outcome [7] | outcome [8] | Potency [9] | outcome [10]

CC1=CC(=C(c2ccc(N)cc2)c2ccc(N)cc2)C=CC1=N
inactive: activation [1] -1.72% [at 8.3 µM] | Potency [2] | Potency [3] | activity, negative = cytotoxicity [4] -19.8% [at 8.08 µM] | activity change, negative = cytotoxicity [5] -6.69% [at 8.08 µM] | outcome [7] | outcome [8] | Potency [9] | outcome [10]
active: Potency [4] 11.9 µM | Potency [6] 221 nM and 55 nM
